Assays:
Format in all cases: functional
[1] = biological target: Solute carrier family 2, facilitated glucose transporter member 1 (Homo sapiens) (UniProt P11166); assay: ST_JUDE_LEISH: Cytotoxicity at 2uM final concentration against transgenic Leishmania Mexicana promastigotes LmGLUT1 that are glucose transport deficient and complemented with the human glucose transporter GLUT1. Activity is measured by DNA content using SYBR green in vitro
[2] = biological target: Hexose transporter 1 (Plasmodium falciparum) (UniProt O97467); assay: ST_JUDE_LEISH: Cytotoxicity at 2uM final concentration against transgenic Leishmania Mexicana promastigotes LmPfHT that are glucose transport deficient and complemented with the Plasmodium falciparum hexose transporter. Activity is measured by DNA content using SYBR green in vitro
[3] = biological target: Glucose transporter (Leishmania mexicana) (UniProt O61059); assay: ST_JUDE_LEISH: Cytotoxicity at 2uM final concentration against transgenic Leishmania Mexicana promastigotes LmGT2 that are glucose transport deficient and complemented with the L. Mexicana glucose transporter 2. Activity is measured by DNA content using SYBR green in vitro

Sequence of Solute carrier family 2, facilitated glucose transporter member 1 (Homo sapiens) (P11166 whole entry): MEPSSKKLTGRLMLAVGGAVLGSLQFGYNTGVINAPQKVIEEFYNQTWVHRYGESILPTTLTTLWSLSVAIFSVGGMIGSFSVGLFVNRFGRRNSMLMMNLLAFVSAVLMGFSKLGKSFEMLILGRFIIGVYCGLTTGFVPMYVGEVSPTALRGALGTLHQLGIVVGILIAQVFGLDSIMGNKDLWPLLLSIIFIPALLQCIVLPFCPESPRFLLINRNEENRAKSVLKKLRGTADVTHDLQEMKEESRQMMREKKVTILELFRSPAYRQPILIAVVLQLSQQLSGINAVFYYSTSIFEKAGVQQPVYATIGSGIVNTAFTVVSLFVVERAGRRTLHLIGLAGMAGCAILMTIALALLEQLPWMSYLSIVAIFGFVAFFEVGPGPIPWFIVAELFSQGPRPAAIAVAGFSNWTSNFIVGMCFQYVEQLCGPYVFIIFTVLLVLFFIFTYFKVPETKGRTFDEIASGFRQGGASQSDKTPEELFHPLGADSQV

Row | Structure (SMILES) | inhibition [1] [%] | inhibition [2] [%] | inhibition [3] [%]
1 | COc1ccc(CNC(=O)NC2CCN(c3ccnc(Nc4ccc(F)cc4)n3)C2)cc1 (stereo unspecified) | 7.84 | 5.37 | 7.65
2 | CS(=O)(=O)Nc1ccc(OCCCCCCOc2ccc(NS(C)(=O)=O)cc2)cc1 | 1.48 | 3.08 | 2.14
3 | COc1cc2nccc(Nc3ccc(NC(=O)c4ccc(C)cc4)c(O)c3)c2cc1OC | 6.88 | 9.16 | 2.92
4 | c1cc(CN2CCc3ccccc3CC2)cc(-c2c[nH]c3nc(NC4CCCC4)ncc23)c1 | -0.02 | -0.68 | 0.91
5 | CN(C)c1ccc(NC2=NC(N)=NC(C)(C)N2)cc1 | 0.38 | 1.5 | 0.7
6 | COc1cc(OC)c(NC(=O)Nc2ccnc3ccccc23)cc1Cl | 9.23 | 8.9 | 5.83
7 | COc1ccc(CNc2ncnc3c2[nH]c2ccc(F)cc23)cc1 | 7.12 | 7.69 | 4.52
8 | O=C(NCCN1CCOCC1)c1ccc(O)c(-c2cccc(C(F)(F)F)c2)c1 | 0.48 | 1.53 | 2.43
9 | Cc1cc(N[C@@H](CC(C)C)C(=O)NCCOc2ccccc2)nc(NCCc2ccc(F)cc2)n1 | 2.19 | 2.57 | -0.16
10 | COc1cc(NC(=O)c2c(-c3c(Cl)cccc3Cl)noc2C)c(OC)cc1Cl | 3 | 4.65 | 3.12
11 | Cn1nccc1C(=O)NCCNCc1ccc(-c2ccc(-c3nc4cc(C(F)(F)F)ccc4[nH]3)s2)cc1 | 0.47 | -0.52 | 0.87
12 | COc1ccc(C(=O)N2CCC3(CC2)C(=O)N(CC(=O)NCC2CCCCC2)CN3c2ccccc2)cc1 | 3.99 | 4.58 | 3.35
13 | [O-][s+]1c(Cl)c(-c2ccc(Cl)cc2)c2ccc(Cl)cc21 (stereo unspecified) | 6.36 | 8.82 | 3.59
14 | O=C(COc1ccccc1Cc1ccccc1)Nc1cc(Cl)ccc1-n1cncn1 | 4.5 | 4.62 | 3.15
15 | O=S(=O)(c1ccc(OCc2ccc(Cl)cc2)cc1)c1cc2c(c(-c3ccc(F)cc3)c1)CCN(CC1CC1)CC2 | 2.2 | 0.41 | -0.48
16 | COc1ccc2nc3cc(Cl)ccc3c(NCCCCNc3c4ccc(Cl)cc4nc4ccc(OC)cc34)c2c1 | 11.8 | 12.5 | 9.15

Row | Structure (SMILES) | inhibition [1] [%] | inhibition [2] [%] | inhibition [3] [%]
17 | COC(=O)c1ccccc1N1CCN(CCCCNC(=O)c2ccc(NC(=O)c3cc(Cl)cc(Cl)c3)cc2)CC1 | 3.86 | 5.53 | 3.09
18 | O=C(Nc1ccc(OCc2ccccc2)cc1)c1nc2ccccc2nc1Cl | 1.33 | 1.29 | 1.34
19 | CCNc1cc(C(=O)N[C@@H](Cc2ccccc2)[C@H](O)CN[C@H]2CCc3ccccc32)cc(N2CCCC2=O)c1 | 1.96 | 1.74 | 2
20 | COc1ccc(C(=O)CCC(=O)N(CCC2CCCN2C)Cc2ccc(-c3ccc(CNCCc4ccc(S(C)(=O)=O)cc4)cn3)cc2)cc1F (stereo unspecified) | 11.4 | 9.98 | 9.19
21 | COc1ccc(N2CCN(CCCCNC(=O)c3ccc(NC(=O)c4cc(C(F)(F)F)cc(C(F)(F)F)c4)cc3)CC2)cc1OC | 1.59 | 2.48 | 2.71
22 | O=C(Nc1cccnc1)c1cc(-c2cc(Cl)ccc2O)n[nH]1 | 2.55 | 2.47 | 3.15
23 | N=C(NCc1ccccc1)Nc1nc(-c2ccc(OCCCn3ccnc3)cc2)cs1 | 29.9 | 35.3 | 15.5
24 | CN1CCN(CC(=O)Nc2ccc(-c3cccc(-c4nc5cc(C(F)(F)F)ccc5[nH]4)c3)cc2)CC1 | 0.66 | 1.68 | -1.43
25 | COc1cc2c(C3CCN(CC4CCC(NC(=O)/C=C/c5ccc(Cl)c(Cl)c5)CC4)CC3)c[nH]c2cn1 (stereo unspecified) | 9.19 | 8.02 | 7.96
26 | Cc1cccc(C(=O)NC(NC(=S)Nc2cc(Cl)ccc2Cl)C(Cl)(Cl)Cl)c1 (stereo unspecified) | -0.37 | -1.9 | -2.85
27 | COc1ccc2nccc([C@@H](O)CN3CCC(NC(=O)C(c4cc5ccccc5s4)N4CC(C)OC(C)C4)CC3)c2c1 (stereo partly specified) | 4.19 | 2.81 | 3.57
28 | COc1cc(Cc2cnc(N)nc2N)ccc1OCc1ccc(NC(C)=O)cc1 | 1.71 | 4.96 | 3.61
29 | CN1CCN(c2cccc(Nc3nccc(NCC(O)c4ccccc4)n3)c2)CC1 (stereo unspecified) | 1.83 | 1.6 | 0.06
30 | CC(=O)Nc1cccc(C(=O)Nc2cccc(-c3ccc(-c4nc5cccc(C)c5[nH]4)s3)c2)c1 | 3.54 | 1.14 | 0.43
31 | O=C(NCCN1CCCCC1)c1ccc(Nc2nccc(Nc3ccc(Oc4ccccc4)cc3)n2)cc1 | 7.53 | 8.31 | 16.6
32 | Cc1nc(N)nc(N)c1CCCOc1cccc(Cl)c1 | 7.39 | 7.51 | -0.98

From ChEMBL document CHEMBL3433997, “St. Jude Leishmania screening dataset” (2016)
